Out of some 1,200 compounds screened, about 480 (40%) were called active. Not shown: some 29% with an inconclusive outcome. The list shows a part of the results. A number with no mark means an inactive call. The call rests on the fitted dose curve; in most records, active means well fitted inhibition curve with a large enough effect; inconclusive means small, poorly fitted or top-dose-only effect; inactive means no such curve, though single readings can be large or run the other way.
Assay: qHTS Assay to Find Inhibitors of Chronic Active B-Cell Receptor Signaling: Hit Validation in Primary Screen; further: nearly all actives have a fitted effect of over 75% in size
Conditions: ABC-DLBCL IkB-luc/CBR ratio luminescence, 4 h; series mostly up to 46.1 µM; activity change, negative = inhibition: at the top concentration
Summary of the method: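 Concentration series (3 nM to 46 uM) tested on TMD8 cells induced with doxycycline for 4 h. Filter-corrected green (IkBa fusion) over red (unfused) luciferase signal; Data were normalised to 10 uM MG-132 and untreated cell wells.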
On the % scale 0 is the no-effect control and ±100 the full control effect; potency means the concentration at half of the fitted maximal effect.

SMILES | activity change, negative = inhibition [%] | Potency
CC(=O)c1ccc(Oc2cc(C)nc(-n3nc(C)cc3C)n2)cc1 |  | 7.31 µM (active)
Cc1ccc(C(=O)Nc2nc(C)c(C(=O)Nc3ccc4c(c3)CCC4)s2)cc1 |  | 4.61 µM (active)
COc1ccc(-c2nn(-c3ccccc3)cc2C(=O)NC(=S)NNC(=O)c2ccncc2)cc1 | -10.6 | 
Cc1onc(-c2ccccc2)c1C(=O)Nc1cc(C(F)(F)F)ccc1N1CCOCC1 |  | 20.6 µM (active)
C/C(=N\NC(=O)COc1ccc(C(C)(C)C)cc1)c1ccc(N2CCOCC2)cc1 | -11.3 | 
Cc1ccc2[nH]c(C(=O)N/N=C/c3ccccc3C(=O)O)c(-c3ccccc3)c2c1 | 5.85 | 
NC(=S)Nc1nc2ccccc2s1 | -0.485 | 
COc1cc2c(cc1OC)-c1cc(Nc3ccccc3)nc(=O)n1CC2 |  | 18.4 µM (active)
CCOC(=O)Nc1ccc2nc(N3CCCCCC3)sc2c1 |  | 20.6 µM (active)
Fc1cccc2sc(Nc3nnc(-c4ccccc4)o3)nc12 |  | 0.13 µM (active)
CCOc1ccc(N(CC(=O)Nc2ccccc2OC)S(=O)(=O)c2ccccc2)cc1 |  | 5.17 µM (active)
Cc1ccc(/C=N/NC(=O)COc2ccccc2-c2ccccc2)cc1 |  | 0.291 µM (active)
COC(=O)C1C(O)=C(C=Nc2cccc3ccccc23)C(=O)CC1(C)C (configuration not stated) |  | 18.4 µM (active)
CN1c2ccccc2Sc2cc(N)ccc21 | -18 | 
Cc1ccccc1C(=O)N1CCC(C(=O)N2CCN(Cc3ccc4c(c3)OCO4)CC2)CC1 | -22 | 
CCOc1ccc(C(=O)c2cc([N+](=O)[O-])ccc2N2CCOCC2)cc1 |  | 0.116 µM (active)
Cc1cc(=O)[nH]c2ccc(S(=O)(=O)Nc3ccc(O)cc3)cc12 | -19.3 | 
Cc1cc(C(=O)OCC(=O)NCc2ccco2)c(C)n1-c1ccc(F)cc1 | 38.7 | 
Cc1cc(C)c(S(=O)(=O)Nc2ccc3c4c(cccc24)CC3)c(C)c1 |  | 1.16 µM (active)
O=C(COc1ccccc1-c1ccccc1)NN=C1CCCC1 | -6.57 | 
OC(C#Cc1ccccn1)c1cccs1 (configuration not stated) | -5.48 | 
CCCC(C)NC(=O)c1ccc(C2SCC(=O)N2Cc2ccco2)cc1 (configuration not stated) | -16.5 | 
C/C(=N\NC(=O)c1c([N+](=O)[O-])c(C)nn1C)c1ccc(NC(=O)C2CCCC2)cc1 |  | 9.2 µM (active)
COc1ccc(C=C2c3ccccc3C(=O)c3ccccc32)c(OC)c1 |  | 4.61 µM (active)
COc1ccc(/C=C/C(=O)Nc2ccc(-n3nncc3-c3ccc(OC)c(OC)c3)cc2)cc1OC |  | 2.31 µM (active)

SMILES | activity change, negative = inhibition [%] | Potency
COc1ccc(N(CC(=O)NC2CCCC2)C(=O)Cn2nnc(-c3ccc(OC)c(OC)c3)n2)c(OC)c1 | -8.97 | 
O=C(NC(=S)N1CCOCC1)c1cn(-c2ccccc2)nc1-c1ccccc1 | -5.47 | 
CCOC(=O)c1[nH]c(C)c(C(=O)c2ccc(C)cc2)c1C | 35 | 
Cc1ccc(NS(=O)(=O)c2ccc(-c3cnc(C4CC4)o3)cc2)c(C)c1 |  | 3.26 µM (active)
Nc1ncnc2c1ncn2C1OC(C(=O)NC2CC2)C(O)C1O (configuration not stated) |  | 0.058 µM (active)
CCOC(=O)C(C)Oc1cccc2c(=O)n(CC(=O)NCc3ccc(F)cc3)ccc12 (configuration not stated) |  | 2.59 µM (active)
C=CCNC(=S)N/N=C/c1ccc(C(C)(C)C)cc1 | 25.3 | 
CCC1=Nc2cc(C(=O)NCc3ccco3)ccc2Sc2ccc(C)cc21 |  | 1.16 µM (active)
Cc1ccccc1NC(=S)c1ccc2ccccc2n1 | 1.75 | 
Cc1cnn(CCC(=O)NNC(=S)NCC(C)C)c1 | -5.82 | 
CCOC(=O)N1CCN(S(=O)(=O)c2ccc(C(=O)Nc3ccc(F)cc3F)cc2)CC1 |  | 20.6 µM (active)
COc1cccc(/C=N/NC(=O)c2[nH]nc3c2CCc2ccccc2-3)c1O |  | 20.6 µM (active)
Cc1ccc(S(=O)(=O)Nc2cccc3cccnc23)cc1 |  | 8.2 µM (active)
Cc1nc2c(C(F)(F)F)cccc2c2c1CCS2 |  | 16.4 µM (active)
CCOC(=O)c1ccc(-c2c(-c3cc(OC)c(OC)c(OC)c3)noc2C)cc1F |  | 8.2 µM (active)
COc1cc(C(=O)N/N=C/c2sccc2C)cc(OC)c1OC |  | 1.46 µM (active)
CCC(=O)[C@@]1(C)[C@H](C)C[C@H]2[C@@H]3CCC4=CC(=O)C=C[C@]4(C)[C@H]3[C@@H](O)C[C@@]21C | -30 | 
Oc1cccc(/C=N/Nc2ccc(Cl)nn2)c1O |  | 14.6 µM (active)
CCOc1cc(/C=C(/C#N)C(=O)Nc2ccc(O)cc2)cc(Br)c1O |  | 2.06 µM (active)
CCC1=Nc2cc(C(=O)NCCCOC)ccc2Sc2ccccc21 |  | 2.06 µM (active)
COc1cc(OC)cc(C(=O)N2CC(=O)Nc3ccccc32)c1 |  | 14.6 µM (active)
CCN(CC)c1ccc(/C=N/NC(=S)NC)c(O)c1 | 84.8 | 
COc1ccc(CCNCC(O)COc2cccc(Br)c2)cc1 (configuration not stated) | 57.3 | 
COc1cccc(CN2c3ccc(Br)cc3C(=O)CS2(=O)=O)c1 | 6.37 | 
C(=N\Nc1nc2ccccc2s1)/c1ccccn1 |  | 14.6 µM (active)

SMILES | activity change, negative = inhibition [%] | Potency
COc1cc2c(cc1OC)-c1cc(NC3CCCCCC3)nc(=O)n1CC2 |  | 9.2 µM (active)
CCOC(=O)C1=C(O)/C(=C/c2ccc(OCC(=O)O)c(OCC)c2)SC1=Nc1ccccc1 | -14.4 | 
C/C(=N\NC(N)=S)c1cc(-c2ccccc2)c(-c2ccccc2)s1 | -2.96 | 
CCOC(=O)c1cnc(Nc2nc3ccccc3o2)nc1CSC(=S)N1CCCCC1 | -3.65 | 
CC(=O)Nc1ccc(S(=O)(=O)N2c3ccccc3C(C)=CC2(C)C)cc1 |  | 4.11 µM (active)
COc1ccccc1C(=O)Nc1ccccc1SC(=O)c1ccccc1OC |  | 7.31 µM (active)
COc1cc(-c2noc(C)c2/C=C/c2ccc(N)cc2)cc(OC)c1OC |  | 1.3 µM (active)
CC1CCC2C(=O)N(c3ccc(C(=O)Oc4cccc5cccnc45)cc3)C(=O)C2C1 (configuration not stated) | -1.42 | 
S=c1c2c(nc3nc[nH]n13)CCC2 | -4.25 | 
COc1cc(NC(=S)NC(=O)c2ccccc2F)ccc1NC(=O)c1ccco1 | 41.4 | 
CC1=NN(C(N)=S)C(=O)C1N=Nc1ccc(C)c(Br)c1 (configuration not stated) | -10.3 | 
CC(=O)Nc1ccc(S(=O)(=O)NCC(=O)OC(C)c2ccccc2Cl)cc1 (configuration not stated) | -9.59 | 
COc1ccc(NS(=O)(=O)c2cc(-c3cnc(C4CC4)o3)ccc2C)cc1 |  | 23.1 µM (active)
COc1cccc(CSc2nc3ccccc3cc2C=O)c1 |  | 2.59 µM (active)
CCN1C(=O)c2cccc3c(S(=O)(=O)Nc4nc(C)cs4)ccc1c23 |  | 3.66 µM (active)
Cc1ccc(/C=N/NC(=O)C2COc3ccccc3O2)s1 (configuration not stated) |  | 23.1 µM (active)
COc1ccc(/C(C)=N/Nc2nc3ccccc3nc2C)cc1OC | -8.71 | 
CC(C)N=C(NS(=O)(=O)c1ccccc1)C(Cl)(Cl)Cl |  | 3.26 µM (active)
Cc1csc(N/N=C/c2ccccn2)n1 | -0.0966 | 
NNC(=O)c1[nH]c2ccc([N+](=O)[O-])cc2c1-c1ccccc1 | 2.28 | 
CCOC(=O)C(C)Oc1cccc2c(=O)n(CC(=O)NCc3ccco3)ccc12 (configuration not stated) |  | 18.4 µM (active)
COc1ccc(OC)c(/C=C/c2ccc3cccc(O)c3n2)c1 |  | 20.6 µM (active)
COc1ccc(OC)c(S(=O)(=O)Nc2ccc(-c3ccc4nnc(C)n4n3)cc2)c1 | 182 | 
COc1ccccc1NC(=O)N1CCC(c2nc3cc(C)c(C)cc3[nH]2)CC1 |  | 5.17 µM (active)
CCn1c2ccccc2c2cc(Nc3cc(C)nc4ncnn34)ccc21 |  | 16.4 µM (active)

SMILES | activity change, negative = inhibition [%] | Potency
Cc1cccc(OCCN2C(=O)C(=O)c3cc(C)ccc32)c1 |  | 23.1 µM (active)
CC1CCC(n2c(=S)[nH]c3ccccc3c2=O)CC1 (configuration not stated) | -10.4 | 
Cc1ccc(Nc2nc(-c3c(C)nc4ccccn34)cs2)cc1 |  | 0.259 µM (active)
COc1ccc(Nc2cc3n(c(=O)n2)CCc2cc(OC)c(OC)cc2-3)c(C)c1 |  | 5.17 µM (active)
CCc1ccc2oc(=O)cc(CN3CCCCC3C)c2c1 (configuration not stated) | -10.3 | 
Cc1ccc(C)c(/C=N/NC(=S)NC(C)C)c1 | -8.95 | 
Cc1cccc(NC(=S)N/N=C/C(C)c2ccccc2)c1C (configuration not stated) | -3.28 | 
CCc1ccc(CCC(=O)Nc2sc3c(c2C#N)CCCC3)o1 |  | 5.8 µM (active)
COc1ccccc1CNS(=O)(=O)c1ccc(-c2cc(C)no2)cc1 |  | 13 µM (active)
CC1=Nc2cc(C(=O)NCC3CCCO3)ccc2Sc2ccc(C)cc21 (configuration not stated) |  | 7.31 µM (active)
O=C(CCl)Nc1cccc(S(=O)(=O)NC2=NCCC2)c1 |  | 13 µM (active)
CN(CC(=O)Nc1ccc2c(c1)OCCO2)Cc1nc2ccccc2c(=O)[nH]1 | -16.8 | 
CCN(CC)S(=O)(=O)c1ccc(N2CCOCC2)c(NC(=O)c2c3c(nc4ccccc24)CCC3)c1 | 34.7 | 
Cc1ccc(C(=O)c2cc([N+](=O)[O-])ccc2N2CCCCC2)cc1C |  | 6.51 µM (active)
CCN(CC)c1ccc(-c2nn3c(-c4ccccc4OC)nnc3s2)cc1 |  | 1.46 µM (active)
O=c1cc(-c2ccccc2)[nH]c2ccccc12 |  | 11.6 µM (active)
COc1ccc(/C=C/C(=O)c2cc(F)ccc2OC(=O)c2ccc(OC)c(OC)c2)cc1OC |  | 23.1 µM (active)
COc1ccc(COc2cc(-c3cccc(OC)c3)nc3ccc(N)cc23)cc1 |  | 2.91 µM (active)
CCOC(=O)C(C)Oc1cccc2c(=O)n(CC(=O)NCc3ccccc3)ccc12 (configuration not stated) |  | 4.11 µM (active)
CCOc1ncccc1C(=O)N1CCN(c2cccc(C)c2C)CC1 |  | 5.8 µM (active)
CCCC(=O)OCCNc1cc(Sc2nccn2C)c2nonc2c1[N+](=O)[O-] |  | 3.66 µM (active)
Cc1cccc(C)c1NC(=O)CNC(=O)CNC(=O)Cc1cccc2ccccc12 | -17.1 | 

Source: PubChem BioAssay AID651558 (National Center for Advancing Translational Sciences (NCATS), 2012)
